# HP1b binding inh – HTS for Inhibitors of HP1-beta Chromodomain Interactions with Methylated Histone Tails; AlphaScreen HP1-beta / biotin-H3K9me3 peptide binding; Potency, µM (series often up to 114 µM), without a hit: top-dose activity change, negative = inhibition, usual class: inhibitors; 390,000 compounds, 0.56% hits; note: nearly all actives have a fitted effect of over 70% in size
# Target sequence (P83916 whole entry, looked up): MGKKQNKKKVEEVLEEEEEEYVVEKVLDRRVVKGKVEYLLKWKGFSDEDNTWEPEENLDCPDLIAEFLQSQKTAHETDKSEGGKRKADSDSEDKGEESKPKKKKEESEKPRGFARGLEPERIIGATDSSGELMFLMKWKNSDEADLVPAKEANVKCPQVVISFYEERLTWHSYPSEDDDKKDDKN
#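 AlphaScreen: HP1-beta (50 nM) preformed 30 min with biotin-H3(1-18)K9me3 peptide (50 nM) in PBS pH 7.4, 0.01% Tween-20. Compound added for 30 min at RT, then streptavidin donor/nickel chelate acceptor beads (10 ug/mL) for 30 min.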
# VDR inhibitor – Inhibitors of the vitamin D receptor (VDR): qHTS; Vitamin D3 receptor (Homo sapiens), P11473; VDR-SRC2-3 peptide fluorescence polarization, 2 h; Potency, µM, inactives show max response, negative = inhibition, actives largely listed as inhibitors; 400,000 compounds, 0.93% hits; note: % is set by controls: 0 for no effect and ±100 for the full control effect
#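 Compounds are added to VDR with labelled SRC2-3 coactivator peptide and held 2 h at room temperature. Inhibition of the VDR–peptide interaction is then read as a change in fluorescence polarization.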
# G9a block – qHTS Assay for Inhibitors of Histone Lysine Methyltransferase G9a; Histone-lysine N-methyltransferase EHMT2 (Homo sapiens), Q96KQ7; G9a H3K9 monomethylation, AlphaScreen, 2 h; Potency, µM (series often up to 102 µM), for inactives: at the highest dose activity, negative = inhibition, hits mostly inhibitors; 350,000 compounds, 8.8% hits; AID 504332, 2011; note: % is set by controls: 0 for no effect and ±100 for the full control effect; nearly all actives have a fitted effect of over 75% in size
# Target sequence (Q96KQ7 913-1193 limits assumed): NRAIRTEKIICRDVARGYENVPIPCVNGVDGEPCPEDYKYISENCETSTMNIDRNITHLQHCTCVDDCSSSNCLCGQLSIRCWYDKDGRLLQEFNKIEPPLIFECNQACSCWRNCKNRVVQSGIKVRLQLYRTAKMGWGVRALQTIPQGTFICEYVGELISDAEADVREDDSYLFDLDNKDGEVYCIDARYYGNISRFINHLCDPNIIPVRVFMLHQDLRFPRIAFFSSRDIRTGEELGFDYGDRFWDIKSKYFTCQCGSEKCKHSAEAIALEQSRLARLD
#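 Signal arises when biotinylated H3K9 peptide, once monomethylated, bridges streptavidin donor and antibody-captured acceptor beads. Enzyme at 20 nM was preincubated 15 min with test compounds; peptide 500 nM and SAM 20 uM then reacted for 2 h.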
# BAZ2B block – qHTS Assay for Inhibitors of BAZ2B. Potency, µM (series often up to 114 µM), for the others: top-dose activity change, negative = inhibition, actives largely listed as inhibitors. AlphaScreen BAZ2B-H3K14Ac peptide displacement. 360,000 compounds, 4.4% hits. Bromodomain adjacent to zinc finger domain protein 2B (Homo sapiens), Q9UIF8; note: % is set by controls: 0 for no effect and ±100 for the full control effect; nearly all actives have a fitted effect of over 60% in size
#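 In this displacement format the biotinylated H3(5-23) peptide acetylated at Lys14 serves as ligand at 50 nM, with BAZ2B at 50 nM in PBS pH 7.4 containing 0.01% Tween-20. Donor and acceptor beads are 10 ug/mL final.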
# JMJD2A Tudor inh – qHTS Assay for Inhibitors of JMJD2A-Tudor Domain. AlphaScreen JMJD2A-Tudor / H3K4me3 peptide binding. Potency, µM (highest dose often 114 µM), for the others: at the highest dose activity change, negative = inhibition, most hits filed as inhibitors. 390,000 compounds, 4.4% hits. AID 504339, 2011; note: % is set by controls: 0 for no effect and ±100 for the full control effect; nearly all actives have a fitted effect of over 50% in size
# PLK1 PBD block – qHTS for Inhibitors of PLK1-PDB (polo-like kinase 1 - polo-box domain): Primary Screen. Serine/threonine-protein kinase PLK1 (Homo sapiens), P53350. Potency, µM, for the others: max response, negative = inhibition, hits mostly inhibitors. Plk1 PBD binding of FITC phosphopeptide, fluorescence polarization. 360,000 compounds, 2.8% hits; note: series mostly up to about 57 µM; % is set by controls: 0 for no effect and ±100 for the full control effect; nearly all actives have a fitted effect of over 65% in size
# Active calls of the source: *; ? = inconclusive; . = not tested or not shown; [ ] = remark or other dose. An excerpt weighted towards active compounds, which were near 11% of everything screened. Calls come from the whole dose curve; as a rule, active = well fitted curve in the direction sought with a large enough effect; inconclusive = small, poorly fitted or top-dose-only effect, or another doubt; inactive = no such curve, though single readings can be large; an effect the other way counts as inactive or inconclusive. Potency is the fitted concentration of half-maximal effect.
SMILES,HP1b binding inh,VDR inhibitor,G9a block,BAZ2B block,JMJD2A Tudor inh,PLK1 PBD block
O=C(/C=C/c1ccco1)N1CCc2ccccc21,7.2%,0.6%,39.8µM*,.,-18.4%,-7.5%
CCN(CC(=O)Nc1ccccc1C(F)(F)F)C(=O)Cc1ccc2c(c1)CCC2,44.0%,0.4%,-3.2%[12.7 µM],-2.3%,3.7%,-0.3%
Cc1ccnc(NC(=O)c2cc3ccccc3oc2=O)c1,8.2%,-6.1%,4.8%,0.0%,-17.5%,-4.7%
COc1ccccc1CP(=O)(c1ccccc1)c1ccccc1,36.3%,-6.3%,10.0%,2.3%,-5.4%,-15.1%
CCCOc1ccc(F)cc1-c1cc(C(=O)NCc2ccccc2OC)[nH]n1,.,.,.,.,.,-6.8%
CC(C)(C)N=Cc1c(O)ccc2oc3c(c12)CCCC3,84.5%,-2.8%,-5.2%,95.2%,?,?
Cc1nc2oc(C(=O)c3ccc(Br)cc3)c(N)c2c2c1COC(C)(C)C2,29.8%,17.4%,25.1µM*,3.1%,2.9%,-8.7%
NN1C(=O)/C(=C2/Sc3ccccc3N2CCCS(=O)(=O)O)SC1=S,-23.2%,-4.9%,39.8µM*,79.4µM*,?,-27.7%
CCCN1C(=O)c2cc(C(=O)Nc3ccc(OC)c(OC)c3)ccc2C1Nc1ccc(OC)c(OC)c1 (stereo not drawn),36.1%,2.8%,-1.0%,-6.6%,-13.2%,-3.6%
Cc1ccc2c(c1)NC(=O)C(CC(=O)NCCCN1CCN(c3cc(Cl)ccc3C)CC1)O2 (stereo not drawn),21.2%,-2.6%,44.7µM*,-34.2%,-24.3%,-8.1%
COC(=O)CSC(C(=O)Nc1ccc(C)c(C)c1)c1ccccc1 (stereo not drawn),27.6%,2.4%,.,7.2%,9.0%,-3.5%
CN1C/C(=C\c2ccc(N3CCOCC3)cc2)C(=O)/C(=C/c2ccc(N3CCOCC3)cc2)C1,?,?,?,50.1µM*,?,29.7%
O=[N+]([O-])c1cc(/C=N/Nc2nc3ccccc3[nH]2)c(O)cc1O,?,?,50.1µM*,20µM*,28.2µM*,?
Cc1ccc(CN2CC(C(=O)Nc3cc(S(C)(=O)=O)ccc3Cl)CC2=O)cc1 (stereo not drawn),7.6%,0.8%,?,50.1µM*,-26.6%,3.6%
CC(=O)C(Sc1ccc2nnc(-c3ccc(F)cc3)n2n1)C(C)=O,43.6%,-16.3%,17.8µM*,?,?,-8.5%
CC(C)C(NC(=O)c1ccccc1)C(=O)OCC(=O)N1CCCC1 (stereo not drawn),42.7%,-3.3%,?,5.0%,-9.5%,-9.6%
CN(C(=O)CSc1nnc2ccccn12)c1c(N)n(Cc2ccccc2)c(=O)[nH]c1=O,?,7.6%,35.5µM*,-0.7%,-13.6%,-4.6%
O=C(O)COc1ccc(OCCNC[C@@H](O)COc2ccccc2)cc1,.,11.6%,.,.,.,.
COc1ccc(Cn2cc(CN3CC(N4CCN(C)CC4)CS3(=O)=O)nn2)cc1 (stereo not drawn),.,.,.,.,.,-8.3%
CCCC(=O)Nc1sc(C(=O)OC)c(C)c1C(N)=O,-21.7%,-17.4%,11.2µM*,-3.7%,-6.7%,21.2µM*
CCOC(=O)c1ccc(NC(=O)c2c(NCc3cccs3)sc3c2CCCCC3)cc1,-23.0%,?,7.94µM*,?,56.2µM*,.

# Screening results: PubChem, National Center for Advancing Translational Sciences (NCATS)
